The text below walks through data of ChEMBL document CHEMBL3433997, “St. Jude Leishmania screening dataset” (2016).

Each structure is given as a SMILES string.

The target in the assay is Solute carrier family 2, facilitated glucose transporter member 1 (Homo sapiens) (UniProt P11166). The assay is described as follows: ST_JUDE_LEISH: Cytotoxicity at 2uM final concentration against transgenic Leishmania Mexicana promastigotes LmGLUT1 that are glucose transport deficient and complemented with the human glucose transporter GLUT1. Activity is measured by DNA content using SYBR green in vitro. It counts as functional.
Sequence of Solute carrier family 2, facilitated glucose transporter member 1 (Homo sapiens) (P11166 whole entry): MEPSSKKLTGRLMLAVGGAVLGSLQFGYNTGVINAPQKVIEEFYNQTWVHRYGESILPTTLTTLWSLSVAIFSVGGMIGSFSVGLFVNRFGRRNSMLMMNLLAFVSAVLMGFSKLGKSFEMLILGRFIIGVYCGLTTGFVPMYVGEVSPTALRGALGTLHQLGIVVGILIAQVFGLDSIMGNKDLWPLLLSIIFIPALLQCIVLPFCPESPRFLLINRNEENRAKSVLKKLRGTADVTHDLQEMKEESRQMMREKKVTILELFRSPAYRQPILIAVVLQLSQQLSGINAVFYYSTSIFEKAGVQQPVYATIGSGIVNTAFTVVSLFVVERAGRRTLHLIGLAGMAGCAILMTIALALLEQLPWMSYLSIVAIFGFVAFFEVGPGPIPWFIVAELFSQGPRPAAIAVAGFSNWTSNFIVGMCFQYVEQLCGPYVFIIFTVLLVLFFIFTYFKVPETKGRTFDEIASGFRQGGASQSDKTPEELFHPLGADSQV
`COc1ccccc1CCNC(=O)c1cnc(N2CCN(c3ccncc3)CC2)c(Cl)c1`: the inhibition (commonly the relative decrease from the control value, in per cent) was 74.5%.
Then `CS(=O)(=O)N(CC(O)Cn1c2ccc(Cl)cc2c2cc(Cl)ccc21)c1ccccc1` (stereo not given), with 0.79%; and `C=CCc1ccc(C[C@H](NC(=O)OC(C)(C)C)C(=O)OC)cc1`, with 22.2%.
The value for `O=c1cc(NCCCNC2CCCc3c2cc(Cl)c(Cl)c3Cl)[nH]c2ccccc12` (stereo not given) was -3.43%; that for `CC(C)Cn1c(N)cc(=O)n(C)c1=O` was 3.76%.
`N=C(N)c1cccc(-c2cc(-c3cccc(C(=N)N)c3)on2)c1`: the inhibition stood at 0.92%.
With `CN1CCC(C(=O)Nc2cccc(-c3ccc(-c4nc5cc(F)ccc5[nH]4)cc3)c2)CC1`, the inhibition amounted to 8.64%.
As for `CN1CCN(CCCN(Cc2cccc(-c3ccc(CNCCc4ccccc4)cc3)c2)C(=O)c2cccs2)CC1`, the inhibition came to 4.14%.
On to `CC(C)C(=O)NC(Nc1ccc([N+](=O)[O-])cc1)C(Cl)(Cl)Cl` (stereo not given), for which the inhibition worked out at 3.83%.
With `CCN1CCC(N(Cc2ccc(-c3ccc(C(F)(F)F)cc3)cc2)C(=O)Cn2c(CCc3cccc(F)c3F)cc(=O)c3cn(C)nc32)CC1`, the inhibition is -2.3%.
`CCCOc1cc(O)c(-c2[nH]nc(C)c2Oc2ccccc2)cc1CC`: the inhibition was found to be 1.25%.
Regarding `N=c1c2c(n(Cc3ccccc3)c3c1CCC3)CCCC2`, the inhibition stood at 26.6%.
With `CN(C)CCCOC(=O)c1cc2cc(-c3ccccc3)ccc2n1S(=O)(=O)Cc1ccccc1`, the inhibition turned out to be 5.88%.
Then `Cc1cc(N(C)C2CCN(C)C2)nc(Nc2ccc(Cl)cc2)n1` (stereo not given), with 7.55%; and `CCN1CCN(c2cc(C)c3cc(NC(=O)c4cccc([N+](=O)[O-])c4)ccc3n2)CC1`, with -0.98%; and `O=C(Nc1ccc(Cl)cc1)Nc1nc2cc([N+](=O)[O-])ccc2[nH]1`, with 0.18%.
Then `CC(C)(CNC(=O)[C@H]1CCCCN1)c1nc(-c2ccc(Cl)c(O)c2)c(-c2ccncc2)[nH]1`, with 5.66%; and `CNCCNCc1cccc(-c2cccc(-c3nc4cc(C(F)(F)F)ccc4[nH]3)c2)c1`, with 2.15%; and `COc1ccc(Nc2nccc(NCCNC(=O)Nc3ccccc3F)n2)cc1`, with 2.23%.
The value for `N=C(N)Nc1nc(-c2cc(NC(=O)C(F)(F)F)cc([N+](=O)[O-])c2)cs1` was 0.23%.
`COc1cc(Nc2ccnc3cc(-c4ccccn4)ccc23)cc(OC)c1OC`: the inhibition worked out at 5.56%.
On to `N#Cc1ccc(CN2CCC(Oc3ccc(NC(=O)c4ccco4)cc3Cl)CC2)cc1`, for which the inhibition was 0.38%.
Then `CCNC(=O)Nc1ccc(-c2ccc(-c3nc4cccc(C)c4[nH]3)s2)cc1`, with 11.7%.
`O=C(Nc1ccc(Br)cc1)N1CCC(n2c(-c3ccccc3)nc3cccnc32)CC1`: the inhibition was 2.24%.
On to `COc1ccc(-c2csc3nc(C)nc(Cl)c23)cc1OC`, for which the inhibition was -0.82%.
Then `COc1ccc(S(=O)(=O)NC2CCN(c3cc(C)nc(Nc4cccc(C#N)c4)n3)CC2)cc1`, with 4.31%; and `CCN(CC)CCNC(=O)c1ccc(NC(=O)c2cc(-c3ccncc3)nc3ccccc23)cc1`, with 0.16%; and `CN(CCCCCN1CCC(NC(=O)Nc2ccc(C(F)(F)F)cc2)C1)C(=O)/C=C/c1ccc(Cl)c(Cl)c1` (stereo not given), with 3.11%.
In the case of `O=C(Nc1ccc(Br)cc1)N(CCN1CCOCC1)CC(O)COCc1ccc(Cl)c(Cl)c1` (stereo not given), the inhibition worked out at 2.07%.
For `O=[N+]([O-])c1ccc(C(O)P(=O)(c2ccccc2)c2ccccc2)cc1` (stereo not given), the inhibition was -0.33%.
Then `OCCN1CCN(Cc2ccc(-c3ccc(-c4nc5cc(C(F)(F)F)ccc5[nH]4)s3)cc2)CC1`, with 5.47%; and `Cc1nc(-c2cccc3c(NC(=O)Nc4ccc5nccc(N6CCN(C)CC6)c5c4)cccc23)no1`, with 4.28%; and `Cc1ccc(-n2nc3ccc(NC(=O)c4ccc([N+](=O)[O-])o4)cc3n2)cc1C`, with 60.8%.
As for `Cc1nc2ccc([N+](=O)[O-])cc2c(=O)n1OCc1ccccc1`, the inhibition was found to be 2.26%.
Then `CCc1c(CCNC/C=C/C=C/CNCCc2ccc(OC)c(OC)c2CC)ccc(OC)c1OC`, with 3.5%.
Take `COc1cc(-n2c(CN3CCCC3)nc3cc(-c4ccc(Cl)cc4)sc3c2=O)ccc1OCCN1CCCC1`: the inhibition was 2.99%.
With `COc1ccc(CN2CCC(C(=O)Nc3cccc(-c4cccc(Cl)c4)c3)CC2)cc1O`, the inhibition came to 5.45%.
Take `O=C(/C=C/c1ccc(Cl)c(Cl)c1)N1CCC(CCCN2CCC(c3c[nH]c4ccccc34)CC2)CC1`: the inhibition came out at 70.7%.
Consider `Fc1ccc(CN2CCN(c3ncnc4cc(-c5ccccc5)sc34)CC2)cc1`, for which the inhibition is -1.67%.
As for `Cn1ccnc1Sc1ncccc1[N+](=O)[O-]`, the inhibition was -2.32%.
